# Laboratory results reported in the supplement of paper PMC4022240.
# ± gives the standard deviation.
# T1: HaloTag-ATRX ADD domain (163-292)
# T1 chain: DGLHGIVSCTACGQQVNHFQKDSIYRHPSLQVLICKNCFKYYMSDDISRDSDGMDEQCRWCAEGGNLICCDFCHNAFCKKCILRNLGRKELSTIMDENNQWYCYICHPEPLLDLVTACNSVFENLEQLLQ
# Key:
# Assay in all cases: peptide microarray binding signal (635 nm), min-max normalized on array (fraction of array maximum); higher = stronger binding
# Settings in all cases: peptide region: H3 20-32
# [1] = target: T1, HaloTag-ATRX ADD domain (163-292)
# Outline: (§1)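 Histone 13-mer peptide–cellulose conjugates were printed in triplicate on nitrocellulose with a Cy3 tracer, then blocked overnight at 4°C. Arrays were probed for 1 h at 4°C with biotin-labelled HaloTag reader fusions (10 nM to 1 μM) plus streptavidin-Alexa Fluor 647, or with rabbit histone antibodies (1:10,000 to 1:2,000) plus anti-rabbit Alexa 647. An Axon GenePix 4000B scanned 635 nm for signal and 532 nm for misprints. Binding signal is the triplicate-spot mean intensity, min-max scaled per library.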
# [2] = target: HaloTag-ING2 PHD (mouse Ing2 200-280)
# Outline: as §1
# [3] = target: anti-H3K4me3 antibody ab8580
# Outline: as §1
# [4] = target: anti-H3K9me3 antibody ab8898
# Outline: as §1
# [5] = peptide modifications: H3S28ph, binder concentration: 1:2,000 dilution
# [6] = peptide modifications: H3S28ph, binder concentration: 1:10,000 dilution
# [7] = peptide modifications: H3T22ph H3K23ac, binder concentration: 1:2,000 dilution
# [8] = peptide modifications: H3T22ph H3K23ac, binder concentration: 1:10,000 dilution
# [9] = peptide modifications: H3R26me2a H3K27me2, binder concentration: 1:2,000 dilution
# [10] = peptide modifications: H3R26me2a H3K27me2, binder concentration: 1:10,000 dilution
# [11] = peptide modifications: H3R26me2s H3K27me3, binder concentration: 1:2,000 dilution
# [12] = peptide modifications: H3R26me2s H3K27me3, binder concentration: 1:10,000 dilution
# [13] = peptide modifications: H3R26me2s H3K27ac, binder concentration: 1:2,000 dilution
# [14] = peptide modifications: H3R26me2s H3K27ac, binder concentration: 1:10,000 dilution
binder,measurement,setting,value
LATKAARKSAPAT [H3 20-32 L A T K A A R K Sph A P A T],peptide microarray binding signal,"[1]; peptide modifications: H3S28ph, binder concentration: 50 nM",0.013 ± 0.00031
same,peptide microarray binding signal,"[1]; peptide modifications: H3S28ph, binder concentration: 500 nM",0.00843 ± 0.0004
same,peptide microarray binding signal,"[2]; peptide modifications: H3S28ph, binder concentration: 10 nM",0.01074 ± 4.2e-05
same,peptide microarray binding signal,"[2]; peptide modifications: H3S28ph, binder concentration: 100 nM",0.0104 ± 0.00034
same,peptide microarray binding signal,[3]; [5],0.001057 ± 8.9e-06
same,peptide microarray binding signal,[3]; [6],0.00126
same,peptide microarray binding signal,[4]; [5],0.00116 ± 2.3e-05
same,peptide microarray binding signal,[4]; [6],0.00144 ± 2.8e-05
LATKAARKSAPAT [H3 20-32 L A Tph Kac A A R K S A P A T],peptide microarray binding signal,"[1]; peptide modifications: H3T22ph H3K23ac, binder concentration: 50 nM",0.00602 ± 0.00043
same,peptide microarray binding signal,"[1]; peptide modifications: H3T22ph H3K23ac, binder concentration: 500 nM",0.0111 ± 0.0014
same,peptide microarray binding signal,"[2]; peptide modifications: H3T22ph H3K23ac, binder concentration: 10 nM",0.0199 ± 0.0011
same,peptide microarray binding signal,"[2]; peptide modifications: H3T22ph H3K23ac, binder concentration: 100 nM",0.0259 ± 0.00072
same,peptide microarray binding signal,[3]; [7],0.00476 ± 0.00081
same,peptide microarray binding signal,[3]; [8],0.00616 ± 0.00082
same,peptide microarray binding signal,[4]; [7],0.00257 ± 0.00028
same,peptide microarray binding signal,[4]; [8],0.00202
LATKAARKSAPAT [H3 20-32 L A T K A A Rme2a Kme2 S A P A T],peptide microarray binding signal,"[1]; peptide modifications: H3R26me2a H3K27me2, binder concentration: 50 nM",0.004984 ± 4.8e-05
same,peptide microarray binding signal,"[1]; peptide modifications: H3R26me2a H3K27me2, binder concentration: 500 nM",0.00857 ± 0.00072
same,peptide microarray binding signal,"[2]; peptide modifications: H3R26me2a H3K27me2, binder concentration: 10 nM",0.0166 ± 0.00092
same,peptide microarray binding signal,"[2]; peptide modifications: H3R26me2a H3K27me2, binder concentration: 100 nM",0.0255 ± 0.00049
same,peptide microarray binding signal,[3]; [9],0.0097 ± 0.0011
same,peptide microarray binding signal,[3]; [10],0.0118 ± 0.00089
same,peptide microarray binding signal,[4]; [9],0.0051 ± 0.00036
same,peptide microarray binding signal,[4]; [10],0.00363 ± 7.8e-05
LATKAARKSAPAT [H3 20-32 L A T K A A Rme2s Kme3 S A P A T],peptide microarray binding signal,"[1]; peptide modifications: H3R26me2s H3K27me3, binder concentration: 50 nM",0.00342 ± 5.6e-05
same,peptide microarray binding signal,"[1]; peptide modifications: H3R26me2s H3K27me3, binder concentration: 500 nM",0.003095 ± 2.4e-05
same,peptide microarray binding signal,"[2]; peptide modifications: H3R26me2s H3K27me3, binder concentration: 10 nM",0.00889 ± 0.00023
same,peptide microarray binding signal,"[2]; peptide modifications: H3R26me2s H3K27me3, binder concentration: 100 nM",0.00808 ± 0.00038
same,peptide microarray binding signal,[3]; [11],0.0443 ± 0.0026
same,peptide microarray binding signal,[3]; [12],0.0353 ± 0.0044
same,peptide microarray binding signal,[4]; [11],0.082 ± 0.006
same,peptide microarray binding signal,[4]; [12],0.0554 ± 0.0085
LATKAARKSAPAT [H3 20-32 L A T K A A Rme2s Kac S A P A T],peptide microarray binding signal,"[1]; peptide modifications: H3R26me2s H3K27ac, binder concentration: 50 nM",0.00495 ± 0.00035
same,peptide microarray binding signal,"[1]; peptide modifications: H3R26me2s H3K27ac, binder concentration: 500 nM",0.00714 ± 0.00025
same,peptide microarray binding signal,"[2]; peptide modifications: H3R26me2s H3K27ac, binder concentration: 10 nM",0.0155 ± 0.00088
same,peptide microarray binding signal,"[2]; peptide modifications: H3R26me2s H3K27ac, binder concentration: 100 nM",0.0127 ± 0.00058
same,peptide microarray binding signal,[3]; [13],0.00574 ± 0.0007
same,peptide microarray binding signal,[3]; [14],0.00491 ± 7.1e-05
same,peptide microarray binding signal,[4]; [13],0.0064 ± 0.0001
same,peptide microarray binding signal,[4]; [14],0.00715 ± 0.0006
